Laboratory results as given in PubChem BioAssay (NCATS).
Records with an inconclusive call do not appear. Active and inactive are the calls of the source. Calls follow the shape of the dose curve; as a rule, active = well fitted inhibition curve with a large enough effect; inconclusive = small, poorly fitted or top-dose-only effect; inactive = no such curve, though single readings can be large or run the other way.

Assay: Primary qHTS for inhibitors of nuclear receptor binding SET domain protein 2 (NSD2) in an RCH-ACV wild type WT cells (2C) (AID 1645877); also: nearly all actives have a fitted effect of over 70% in size
Conditions: RCH-ACV (leukaemia line) NSD2 WT (2C) viability, CellTiter-Glo, 72 h; series mostly up to 44.9 µM; activity change, negative = cell killing: at the top concentration
% is scaled to controls: 0 for no effect and ±100 for the full control effect; potency is read from the fitted curve at half-maximal effect.

Compound	outcome	activity change, negative = cell killing	Potency
CCS(=O)(=O)c1ccc(OC)c(C(=O)OC)c1	inactive	–	–
CC(C)(C)C(=O)OCOC(=O)C1N2C(=O)CC2S(=O)(=O)C1(C)C (stereo not drawn)	–	-2.82% (inactive)	–
O=C1CC2(CCCC2)CC(=O)N1CCNCC1COc2ccccc2O1 (stereo not drawn)	–	-4.89% (inactive)	–
O=C(O)Cn1c(=O)n(Cc2ccc(Br)cc2F)c(=O)c2ccc(Cl)cc21	–	-8.46% (inactive)	–
CC(C)C(C)(C)C(C)(C)C(C)(C)S	–	-14.1% [at 91.9 µM] (inactive)	–
CCCCCCn1c(=O)c2c(ncn2C)n(C)c1=O	–	-3.32% (inactive)	–
CC(C)(C)C1CCC(CC2=C(O)c3ccccc3C(=O)C2=O)CC1 (stereo not drawn)	–	–	9440 nM (active)
CCOc1ccccc1OCC1CNCCO1 (stereo not drawn)	–	3.57% (inactive)	–
O=C(CCCl)NCc1ccccc1	–	6.95% (inactive)	–
COC(=O)/C=C(/C)N	inactive	–	–
Nc1ccc2c(c1)CN1C(=O)c3ccccc3C1=N2	–	–	8200 nM (active)
O=C1Cc2cc(Cl)ccc2N1	–	2.25% (inactive)	–
CC(C)(C)c1ccc(C(=O)CCCCl)cc1	inactive	–	–
O=C(Oc1ccccc1)c1cccc(C(=O)Oc2ccccc2)c1	–	-16.7% [at 91.9 µM] (inactive)	–
Nc1ccc(C(=O)N2CC3CC(CN(Cc4ccccc4)C3)C2)cc1	–	-3.73% (inactive)	–
CC(C)(C)c1ccc(O)c(O)c1	–	–	2170 nM (active)
CC1(C)OC(=O)Nc2ccc(Br)cc21	–	-0.881% (inactive)	–
Nc1ccc(C(=O)OCC(O)CO)cc1 (stereo not drawn)	–	6.8% (inactive)	–
CC(COc1ccccc1)NN (stereo not drawn)	–	1.63% (inactive)	–

Compound	outcome	activity change, negative = cell killing	Potency
Cc1cc(O)c(C)c(C)c1O	inactive	–	–
CCCc1ncc(C(=O)O)s1	–	1.87% (inactive)	–
CC(NN)c1ccccc1 (stereo not drawn)	–	7.42% [at 17.3 µM] (inactive)	–
CC(=O)O[C@H]1CC[C@@]2(C)C(=CC[C@@H]3[C@@H]2CC[C@]2(C)C(C(C)=O)=CC[C@@H]32)C1	–	0.761% (inactive)	–
CCCCCCCCCCCC[N+](C)(C)Cc1ccccc1	–	–	473 nM (active)
NC(=O)COCCN1CCN(C(c2ccccc2)c2ccc(Cl)cc2)CC1 (stereo not drawn)	–	-10.5% (inactive)	–
COc1cc2c(cc1OC)CN(C(=O)[C@H](C)N[C@@H](CCc1ccccc1)C(=O)O)[C@H](C(=O)O)C2	–	-2.2% (inactive)	–
CCCCCCCCCCCCCCCCCCN(C)C	–	1.95% (inactive)	–
CN1Cc2cc(C(=O)N3CCC(C4CCNCC4)CC3)ccc2NC(CC(=O)O)C1=O (stereo not drawn)	inactive	–	–
O=C1CCCc2c(O)cccc21	–	-8.78% (inactive)	–
O=C(O)c1ccc(OCCN2CCCCC2)cc1	–	5.23% (inactive)	–
CCOc1ncc(F)c(=O)[nH]1	–	6.68% (inactive)	–
COC(=O)c1cc(Cl)c(NC(C)=O)cc1OC	inactive	–	–
O=C1CC2(CCCC2)CC(=O)N1	inactive	–	–
CSc1ccc(/C=C2/C(C)=C(CC(=O)O)c3cc(F)ccc32)cc1	–	-6.07% (inactive)	–
Cc1coc2ccccc2c1=O	inactive	–	–
CCN(CC)CC(=O)Oc1ccc(NC(C)=O)cc1	inactive	–	–
CCCCOC(=O)CCCCCCCCC(=O)OCCCC	–	-3.4% (inactive)	–
Cc1nc(N)nc(N)c1-c1ccc(Cl)c(Cl)c1	–	–	299 nM (active)
